Screens from PubChem.
RBX1-CUL1 inh: inhibitors of human ROC1-CUL1 ubiquitin ligase activity. P62877+Q13616. in vitro K48 di-Ub FRET, acceptor:donor ratio, 45 min. AID 1347404. actives 0.6% (n = 140,000). inhibition, % at 10 µM; in the data active = inhibition above about 25%
Hits are given with their value; - = inactive. This is one part of a sample in which hits are shown more often than they occur.

SMILES	RBX1-CUL1 inh
CCCCCCOc1cc(/C=C/C(=O)O)c(OCCCCCC)cc1/C=C/C(=O)O	89
CCCOC(=O)c1cccc(N=C2NC(=O)/C(=C\c3cc(C(C)C)c(OC)cc3C)S2)c1	-
O=c1[nH]c(=O)n(Cc2ccccc2)c2nccc(-c3ccco3)c12	-
CN1CC=C2C(C#N)C(=N)C(C#N)(C#N)C(c3ccc(Br)s3)C2C1 (stereo not given)	44.8
O=C(C=C1SCCS1)/C=C/c1ccco1	-
CCOC(=O)c1nn(-c2ccccc2C(=O)O)c(N)c1C(N)=S	-
Cc1ccn(CCC(=O)N2CCc3[nH]nc(-c4cc(C)on4)c3C2)n1	-
N#CC1C=C(C(=O)O)C(=O)N=C1SCc1ccccc1Cl (stereo not given)	73
CCOC(=O)c1cc(-c2ccc(/C=C3/C(=O)NN(c4ccccc4)C3=O)o2)ccc1Cl	-
CC(=O)Oc1ccc2c(c1)OCCC2=O	-
Cc1ccc(/C=C2\N=C(c3ccc(C)cc3)OC2=O)cc1	-
COc1cc(OC)c(C2c3c(n[nH]c3-c3ccc(C)cc3)OC(=N)C2C#N)cc1OC (stereo not given)	-
COc1cccc(CN2C(=O)CCC2CCNCCOc2ccc(F)cc2)c1 (stereo not given)	-
Cc1cc(C)n(-c2nnc(NNC(=O)C(F)(F)F)nn2)n1	-
CN1CC=C2C(C#N)C(=N)C(C#N)(C#N)[C@H](c3ccccc3F)[C@H]2C1 (stereo not given in full)	-
Cc1ccccc1/C=C1/SC(=Nc2ccccc2)NC1=O	-
CCOC(=O)c1c(C)sc(-c2c(-c3ccc(OC)c(F)c3)[nH]c3[nH]c(=O)[nH]c(=O)c23)c1O	-
CC(C)OC(=O)c1ccc(-c2ccc(/C=C3/C(=O)NN(c4ccccc4)C3=O)o2)cc1	-
CC(C)(C)c1cc(Br)ccc1OCC(=O)Nc1sc2c(c1C(N)=O)CCCC2	-
Cc1cc(C(=O)O)ccc1-c1ccc(/C=C2\SC(=O)N(CC(=O)N3CCCC3)C2=O)o1	-
OCc1ccc(C#Cc2ccccc2)o1	81
O=C1NN(c2cccc(Cl)c2)C(=O)/C1=C/c1ccc2c(c1)OCO2	-
CCN1CC=C2C(C#N)C(=N)C(C#N)(C#N)C(c3ccc(C(F)(F)F)cc3)C2C1 (stereo not given)	-
Cn1c(=O)c2nc(Br)cnc2n(C)c1=O	-
O=C1c2cccc3c(Cl)ccc(c23)C(=O)N1Cc1ccc(Cl)cc1	-
SMILES	RBX1-CUL1 inh
CC1=NN(c2ccccc2)C(=O)/C1=C(\C)c1ccc(-c2ccccc2)cc1	-
C(=C\c1cccnc1)/c1ccc(/C=C/c2cccnc2)cc1	-
CCCN(CCC)c1ccc(/C=C2/N=C(c3ccccc3)OC2=O)cc1	42
O=[N+]([O-])c1ccc(N/N=C/c2cccn2-c2ccccc2)nc1	-
C=CCN1C(=O)S/C(=C/c2ccc(-c3cc(C(=O)O)ccc3C)o2)C1=O	-
O=C(O)c1ccc(-c2ccccc2OC(F)(F)F)o1	-
COCC(=O)Nc1cc(C(=O)N(C)CC2Cc3ccccc3O2)cc2nc(-c3cccnc3)n(C)c12 (stereo not given)	-
O=C(NC(=S)N1CCN(C/C=C/c2ccccc2)CC1)C12CC3CC(CC(C3)C1)C2	-
COc1cc(NS(=O)(=O)c2ccc(NS(=O)(=O)c3ccccc3)cc2)nc(OC)n1	-
Cc1[nH]n(-c2ccccc2)c(=O)c1C(c1ccc(-c2ccc(Br)cc2)o1)c1c(C)[nH]n(-c2ccccc2)c1=O	-
N=C1/C(=C/c2cccc(OC(=O)c3ccc(F)cc3)c2)C(=O)N=C2SC(c3cccs3)=NN12	28.0
O=C1CC(=NCc2ccccc2)N=C2SCCCN12	-
COc1ccc(C(=O)Nc2ccc(Cl)cc2C(=O)N2CCCCC2C)cc1 (stereo not given)	-
N=C1C(Br)C(=O)Nc2nnc(-c3ccc(Cl)cc3)n21 (stereo not given)	32
Cc1ccc(C(=O)O)cc1-c1ccc(/C=C2\SC(=O)N(Cc3ccccc3F)C2=O)o1	50
Nc1ccc2c(c1)C/C(=C/c1ccco1)C2=O	31
CC(=O)Nc1ccc(C(=O)Nc2ccc(S(=O)(=O)N3CCC(C)CC3)cc2)cc1	-
CCOc1ccc(C(c2c(C)[nH]n(-c3ccccc3)c2=O)c2c(C)[nH]n(-c3ccccc3)c2=O)cc1OC	-
Cc1cccc(NC(=O)CCn2nc(C)c3c(C)n(-c4ccccc4)nc3c2=O)c1C	-
NN1C(=O)/C(=C/c2ccc(O)c(Br)c2)SC1=S	50
O=C(CC1CC1)N1CCCC(CCc2ccccc2F)C1 (stereo not given)	-
O=C1Nc2ccccc2C(=O)C1N1CCOCC1 (stereo not given)	-
COc1cc(/C=C2\C(=O)NN(c3ccc(Br)cc3)C2=O)cc(OC)c1OC	-
COc1ccc(C(=O)N2CCOc3c(cc(-c4cccnc4)cc3OCCc3cccs3)C2)c(OC)c1	-
Nc1c(C(=O)N2c3ccccc3Sc3ccc(Cl)cc32)sc2nc3c(cc12)CCCCC3	-
SMILES	RBX1-CUL1 inh
O=C(CN1C(=O)c2ccccc2C1=O)Nc1ccc(I)cc1	-
CC(=O)OCCOCn1cc(Br)c(=O)[nH]c1=O	-
Cc1ccccc1NC(=O)N1C[C@H](O)[C@@H](N(C)Cc2cnccn2)C1	-
Clc1nn2nnnc2c2ccccc12	30
COC(=O)/C(=C1/C(=O)N(c2ccccc2)N=C1C)C(F)(F)F	39
CC1N(C)c2cccc3cccc(c23)N1C	-
CN=C1CC=C(Br)C=C(C(=O)/C=C/c2ccc(C#N)cc2)C1=O	-
Cc1cc(N2CCC(n3cc(C(C)(C)O)nn3)CC2)c2ccccc2n1	-
OCc1ccccc1C#Cc1ccccc1	-
Cc1cccc2c(C(=O)O)cc(-c3ccccc3O)nc12	29.3
O=C(COC(=O)C1CCC(N2C(=O)C3C4C=CC(C5CC45)C3C2=O)CC1)c1ccc(Cl)cc1Cl (stereo not given)	-
Cc1ccc(C(=O)Nc2sc3c(c2C(=O)O)CCCC3)cc1	47
CCOc1ccc(Br)cc1/C=C1/C(=O)NN(c2ccc(I)cc2)C1=O	-
Cc1ccc(S(=O)(=O)N(C)c2ccc(C(=O)N3CCC(C(=O)O)CC3)cc2)cc1	-
COc1cc(C2C3=C(CC(C)(C)CC3=O)N(c3ncn[nH]3)C(=N)C2C#N)ccc1OCc1ccccc1 (stereo not given)	32.1
O=C1NN(c2ccc(Cl)cc2)C(=O)/C1=C/c1ccc(O)cc1O	-
Cc1ccc(C(=O)O)cc1-n1c(C)ccc1-c1ccccc1	-
Cc1ccc(/C=C2\CCc3ccccc3C2=O)o1	-
COC(=O)c1cc(CNC(=O)C(C)(C)C)cc(NS(=O)(=O)c2cccc(C(F)(F)F)c2)c1	-
COc1cc(NC(=S)N2CCc3ccccc3C2)c(OC)cc1Cl	-
O=C(CCN1CCOCC1)NC1CCCN(c2nc3ccccc3s2)C1 (stereo not given)	-
COc1ccc(/C=C/C(=O)O)cc1COc1ccc(Br)cc1	-
CC(C)(C)c1cc(=O)n(-c2ccccc2)[nH]1	73
CC(C)CCN(C)c1ccc(/C=C2/C(=O)NN(c3ccc(Br)cc3)C2=O)cc1	-
O=C1NN(c2ccc(F)cc2)C(=O)/C1=C/c1ccccc1	-
SMILES	RBX1-CUL1 inh
CCS(=O)(=O)N1CCC(C(=O)Nc2cccc(C(F)(F)F)c2)CC1	-
COC(=O)c1c(NC(=O)C2CCC2)sc(C)c1-c1cccc(Cl)c1	-
COC(=O)Cc1cc(OC)c(OC)cc1S(=O)(=O)N1CCN(c2cc(Cl)ccc2C)CC1	-
CCCNC(=O)c1cc(-c2ccc(C(C)C)cc2)nc2ccc(Br)cc12	-
CCN1C(=O)S/C(=C/c2ccc(-c3cc(C(=O)O)ccc3C)o2)C1=O	-
CCS(=O)(=O)N1CCN(C(=O)Cn2ncc(N(C)C)cc2=O)CC1	-
CCCc1cc(=O)[nH]c(N2CCN(c3ccc(OC)cc3)CC2)n1	-
Cc1ccc(-c2ccccc2)n1-c1cccc(C(=O)O)c1	-
CC(=O)c1sc(N2C(=O)C(=O)C(C(=O)c3cc4ccccc4o3)C2c2ccc(F)cc2)nc1C (stereo not given)	-
COc1cc(CNc2ccc(N3CCCC3)cc2)cc(Cl)c1OC	-
O=C1NC(=Nc2ccc(C(=O)O)cc2)S/C1=C/c1ccccc1OCc1ccccc1	94
COc1ccc(CC(=O)NCc2nnc(SCc3ccc(Cl)cc3Cl)n2C)cc1	-
